Consider 95 compounds from PubChem BioAssay AID1063 (University of Pittsburgh Molecular Library Screening Center, 2008).

Hit rate of the full screen: of about 200,000 compounds, about 18,000 (9%) were called active. Rule as the data show it: active = inhibition above about 50%; inactive = the rest. What follows is part of a selection rich in actives, with near analogues and random picks from the rest.

For orientation: inhibition means the relative decrease from the control value, in per cent.

This assay is described as follows: Leishmania major promastigote growth inhibition, primary screen (AID 1063).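 Also: promastigotes grown with compound for 44 hours at 28 °C.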 The settings on record: Leishmania major promastigotes, resazurin fluorescence viability; at 10 µM; stronger effect = higher value. A general note: The colour change of resazurin is a common sign of viable cells or microbes.
As for `CSCC(=O)N1CCCC(C(=O)c2cc(F)ccc2F)C1` (stereo not given), the inhibition is -4.01% (inactive).

As to `CCC(C)(C)n1nnnc1C(c1cccs1)N1CCN(c2nc3ccccc3s2)CC1` (stereo not given), the inhibition was 81.4% (active).

On to `COC(=O)c1ccc(NC(=O)c2ccccc2NS(=O)(=O)c2ccccc2)cc1`, for which the inhibition is -3.45% (inactive).

Regarding `COc1ccc(Cn2c(=O)cc(C)[nH]c2=S)cc1`, the inhibition was -4.72% (inactive).

On to `CCOc1ccc2nc(/N=C/c3nc(-c4ccccc4)oc3O)sc2c1`, for which the inhibition is 54.2% (active).

`COc1ccc(N(CC(=O)Nc2ccc(C)cc2C)S(=O)(=O)c2ccccc2[N+](=O)[O-])c(OC)c1`: the inhibition was 9.22% (inactive).

In the case of `Cc1ccc(Cn2c(NC(=O)c3ccco3)nc3ccccc32)cc1`, the inhibition was 9.07% (inactive).

For the compound `COc1ccc(CC(=O)NCc2nnc(SCC(=O)Nc3ncc(C)s3)n2C)cc1`, the inhibition is -4.95% (inactive).

In the case of `Cc1cc(C(=O)Nc2ccccc2N2CCOCC2)c2ccccc2n1`, the inhibition is 1.07% (inactive).

As to `CCN(c1ccccc1)S(=O)(=O)c1ccc(NC(=O)C(C)(C)C)cc1`, the inhibition is 0.65% (inactive).

As for `CCOC(=O)CN1CCC(c2ccccc2)CC1`, the inhibition is -3.4% (inactive).

For the compound `S=C(NCc1ccc2c(c1)OCO2)NCc1ccco1`, the inhibition is 8.29% (inactive).

Consider `COc1cc(/C=C/C(=O)OCC(=O)NC(=O)NCc2ccccc2)ccc1OCC#N`, for which the inhibition was -1.09% (inactive).

`CCCN(CC(=O)Nc1ccccc1C)C(=O)c1cc(=O)[nH]c2ccccc12`: the inhibition is 1.78% (inactive).

Consider `Cc1ccc(NC(=O)CN2CCC(C(N)=O)CC2)cc1[N+](=O)[O-]`, for which the inhibition is -1.6% (inactive).

Consider `CC(=O)NC(Cc1ccc(F)cc1)C(=O)O` (stereo not given), for which the inhibition was 83.9% (active).

Turning to `O=C(c1nnc(-c2ccc(Cl)cc2)o1)C1CCCC1`, the inhibition was -8.13% (inactive).

On to `NC(=O)COC(=O)/C=C/c1ccc2ccccc2n1`, for which the inhibition is 8.85% (inactive).

For `O=C(c1cccc(S(=O)(=O)N2CCOCC2)c1)N1CCOCC1`, the inhibition is -2.4% (inactive).

As to `COc1ccc(-c2nn(C)c(=O)c3ccccc23)cc1NC(=O)COc1ccccc1`, the inhibition was 8.76% (inactive).

Consider `O=C(Cc1ccc(F)cc1)N/N=C/c1ccc2c(c1)OCO2`, for which the inhibition was -2.74% (inactive).

As for `S=C(Nc1cccc(Cl)c1)Nc1ccc2cn[nH]c2c1`, the inhibition is 10.9% (inactive).

As to `O=C(Nc1ccccc1F)c1ccccc1-c1ccccc1`, the inhibition was -3.5% (inactive).

Consider `COc1ccc2nc(/N=C(\N)NC(=O)Nc3ccccc3)nc(C)c2c1`, for which the inhibition is 99.9% (active).

`O=C(c1snnc1-c1ccccc1)N1CCOCC1`: the inhibition is -3.05% (inactive).

Take `CC1=C(C)CC(C(=O)NC(C)CCc2ccccc2)C(C(=O)O)C1` (stereo not given): the inhibition was 17.2% (inactive).

Regarding `CCOC(=O)c1c(C)nc(-c2ccccc2)nc1NC(=O)C(C)C`, the inhibition was 14.1% (inactive).

Take `Cc1ccccc1NC(=O)CN1C(=O)N/C(=C\c2cccn2-c2cccc(C(=O)O)c2)C1=O`: the inhibition was -4.64% (inactive).

`Cc1cc(OC(=O)c2ccccc2)c([N+](=O)[O-])c(=O)[nH]1`: the inhibition is -2.98% (inactive).

As to `CC1(C)CC(CCC(=O)Nc2ccccc2Cl)C(=O)O1` (stereo not given), the inhibition is -7.36% (inactive).

Turning to `O=C(NNC(=O)c1ccc(Cl)cc1Cl)c1cccs1`, the inhibition was -10.1% (inactive).

In the case of `COc1ccc(-n2nnnc2SCC(=O)Nc2ccccc2)cc1`, the inhibition is -4.13% (inactive).

`O=c1oc(/C=C/c2ccccc2)nc2ccccc12`: the inhibition is 1.06% (inactive).

`Cc1cc(C)c2[nH]c(=O)c(C(c3nnnn3Cc3ccc4c(c3)OCO4)N3CCCC3)cc2c1` (stereo not given): the inhibition is 27.4% (inactive).

Consider `Cn1nnnc1-c1cc(Cl)cc(Cl)c1`, for which the inhibition was 5.35% (inactive).

Take `O=C1CCCC2=C1C(c1ccccc1)n1c(s/c(=C/c3cccc(F)c3)c1=O)=N2` (stereo not given): the inhibition is 60.3% (active).

As to `Cc1ccc(COc2ccc(/C=N/NC(=O)CN3CCCCC3)cc2)cc1`, the inhibition is 5.55% (inactive).

With `CC(=O)C1=C(C)NC(C)=C(C(C)=O)C1c1cn(-c2ccccc2)nc1-c1cccs1`, the inhibition was 79.7% (active).

On to `O=C(CC1C(=O)NCCN1Cc1ccc(-c2ccccc2)cc1)NCc1ccncc1` (stereo not given), for which the inhibition was -2.72% (inactive).

`COCCN(C(=O)c1ccccc1F)c1c(N)n(Cc2ccccc2)c(=O)[nH]c1=O`: the inhibition is -1.31% (inactive).

In the case of `CN(C)CC(C)(C)CNC(=O)c1cc(Br)cc(Br)c1O`, the inhibition was -1.61% (inactive).

In the case of `O=C(C1CCN(C2CCN(Cc3cccc4c3OCO4)CC2)CC1)N1CCOCC1`, the inhibition is 76.2% (active).

Regarding `COc1ccc(O[C@H]2C=C[C@@H](c3ccccc3)O[C@@H]2CO/N=C/C[C@@H]2C=C[C@H](OC(C)=O)[C@@H](COC(C)=O)O2)cc1`, the inhibition was 5.12% (inactive).

For `COc1ccccc1NC(=O)c1c(Br)cnn1C`, the inhibition is -1.37% (inactive).

On to `O=C(NCc1ccncc1)NC12CC3CC(CC(C3)C1)C2`, for which the inhibition was 1.04% (inactive).

As to `CCOC(=O)Cc1cc(=O)[nH]c(=O)[nH]1`, the inhibition is -1.79% (inactive).

Regarding `Oc1ccc(N2CCN(C(=S)NCc3ccccc3)CC2)cc1`, the inhibition is 53.4% (active).

Turning to `O=C(CSc1ccccc1)Nc1cc(Cl)ccc1Oc1ccccc1`, the inhibition is 14.8% (inactive).

For `COc1cc(OC)cc(C(=O)NCC(=O)OCc2csc(-c3ccccc3)n2)c1`, the inhibition was 34.9% (inactive).

In the case of `Cc1ccc(NC(=O)Cn2cccc2C2=NC(c3ccccc3)CO2)c(C)c1` (stereo not given), the inhibition is 77.4% (active).

For the compound `COc1ccc([N+](=O)[O-])cc1NC(=O)COC(=O)/C=C/c1ccco1`, the inhibition was -8.41% (inactive).

In the case of `CCC(=O)N(Cc1cc2ccccc2[nH]c1=O)c1ccc(OC)cc1`, the inhibition was 11.3% (inactive).

In the case of `CCOC(=O)N1CCN(C(=O)c2cc3c(-c4ccc(Cl)cc4)nn(C)c3s2)CC1`, the inhibition is 10.6% (inactive).

Turning to `Cc1ccc2cc(C#N)c(NCCNC(=S)NCCCN3CCOCC3)nc2c1`, the inhibition is 1.99% (inactive).

As for `Cc1cccc(C)c1NC(=O)C1CCCN1C(=O)OC(C)(C)C` (stereo not given), the inhibition was -5.04% (inactive).

As to `COc1ccc(N(CC(=O)N/N=C/c2cccs2)S(=O)(=O)c2ccc(OC)c(OC)c2)cc1`, the inhibition was 3.63% (inactive).

As for `CSc1nc2c(c(=O)[nH]1)C(c1cccc(Cl)c1Cl)CC(=O)N2` (stereo not given), the inhibition is -5.68% (inactive).

As for `CC(C)OCCCNC(=O)c1ccc(C2SCC(=O)N2Cc2ccco2)cc1` (stereo not given), the inhibition is -3.9% (inactive).

With `Cc1ccc(NN=C2C(=O)OC(C)(C)OC2=O)c(C)c1`, the inhibition is -4.89% (inactive).

`O=C(c1cncc(Br)c1)N1CCN(c2ccc([N+](=O)[O-])cc2)CC1`: the inhibition was 57.2% (active).

For the compound `CCOc1ccc(-c2n[nH]c(=S)n2/N=C/c2cc3c(cc2[N+](=O)[O-])OCO3)cc1`, the inhibition was 52.8% (active).

Consider `Cc1ccc2[nH]c(C)c(CCNC(=O)NC3CCCCC3)c2c1`, for which the inhibition was 5.48% (inactive).

On to `CC(=O)N1CCN(c2ccc(NCc3ccc(C(C)C)cc3)cc2)CC1`, for which the inhibition was 81.4% (active).

For `CCc1nnc(NS(=O)(=O)c2ccc(N=Cc3c(C)[nH]n(-c4ccc(C)cc4)c3=O)cc2)s1`, the inhibition is -3.52% (inactive).

Consider `CN(C)CCCCCN(C)Cc1cc2ccccc2o1`, for which the inhibition is 11.6% (inactive).

With `N#C/C(C(=O)N1CCOCC1)=C1/SC(Cc2ccc(F)cc2)C(=O)N1c1ccccc1` (stereo not given), the inhibition is -0.55% (inactive).

Take `O=C(NNC(=S)NC1CCCCC1)c1ccccc1Cl`: the inhibition was 16.1% (inactive).

For the compound `COc1ccc(Cl)cc1C(=O)NNC(=S)NC1CCCC1`, the inhibition was 17.1% (inactive).

For `CCOc1ccc(S(=O)(=O)Nc2ccncc2)c(C)c1C`, the inhibition was -6% (inactive).

With `CC1CN(C(=O)c2ccc3c(c2)OCO3)OC(c2ccccc2)O1` (stereo not given), the inhibition is 71.5% (active).

Take `COc1ccc(C(=O)NNC(=O)c2cc(C)[nH]n2)cc1`: the inhibition was -2.25% (inactive).

Consider `N#CCSc1nn(-c2ccc(F)cc2)c(=S)s1`, for which the inhibition is -4.75% (inactive).

`OC(CN=c1sc2ccccc2n1CC(O)COc1ccccc1)COc1ccccc1` (stereo not given): the inhibition is 63.1% (active).

Turning to `CN1C(=O)/C(=C/c2ccc(C(=O)NC3CCCC3)cc2)Oc2ccccc21`, the inhibition was -4.09% (inactive).

For the compound `O=C(NNC(=S)NCc1ccco1)C(c1ccccc1)c1ccccc1`, the inhibition was 45.2% (inactive).

For `C=CCn1c(COc2ccc(F)cc2)nnc1SCC(=O)Nc1cccc(S(N)(=O)=O)c1`, the inhibition is 1.1% (inactive).

Turning to `Cc1ccc2[nH]c(=O)c(CC=C(Cl)Cl)c(C)c2c1`, the inhibition was 5.81% (inactive).

Turning to `O=C(CSc1nc2ccccc2o1)N1CCN(c2ccc(Cl)cc2)CC1`, the inhibition was 0.01% (inactive).

As for `CCOC(=O)c1csc(NC(=O)c2ccc(S(=O)(=O)N3CCCC3)cc2)n1`, the inhibition was 0.83% (inactive).

`Cc1cc(N2CCOCC2)nc2ccc(NC(=S)N3CCN(Cc4ccccc4)CC3)cc12`: the inhibition is 36.5% (inactive).

Regarding `Cc1ccc(CNC(=O)CC2Sc3ccccc3NC2=O)cc1` (stereo not given), the inhibition was -7.06% (inactive).

For the compound `Cc1noc(C)c1/C=N/Nc1ccc2ccccc2n1`, the inhibition was 56.6% (active).

Regarding `O=C(Cc1ccc([N+](=O)[O-])cc1)N/N=C/c1ccco1`, the inhibition was 2.95% (inactive).

`CC(C)Cn1c(CCC(=O)O)ccc1-c1cccs1`: the inhibition was 95.5% (active).

`O=Cc1ccc(Oc2cccc(C(F)(F)F)c2)nc1`: the inhibition was 6.6% (inactive).

`COC(=O)c1cc(Cl)c(NC(=O)c2ccco2)cc1OC`: the inhibition is 8.8% (inactive).

As for `CCOc1ccc(-n2c(SCC(=O)NC3CCS(=O)(=O)C3)nnc2-c2cccnc2)cc1` (stereo not given), the inhibition was -3.53% (inactive).

Consider `COc1cc(/C=C/C(=O)N2c3ccccc3Sc3ccc(C(F)(F)F)cc32)cc(OC)c1OC`, for which the inhibition was 81.2% (active).

`CC(=O)NC(CC(=O)O)c1ccc(F)cc1` (stereo not given): the inhibition was -5.31% (inactive).

For the compound `O=C(Nc1nc(-c2ccc(-c3ccccc3)cc2)cs1)c1cnccn1`, the inhibition was 47.8% (inactive).

Regarding `COc1cccc(Nc2nnc(SCC(=O)N3CC(C)OC(C)C3)s2)c1` (stereo not given), the inhibition is 51.2% (active).

Regarding `COc1ccc2cc(CCl)c(Cl)nc2c1`, the inhibition is 5.05% (inactive).

On to `COc1ccc(-c2nc(CN3CCN(c4ncccn4)CC3)c(C)o2)cc1C`, for which the inhibition is 30.8% (inactive).

As to `CCCCn1ccnc1C(=O)c1cccc(S(=O)(=O)N2c3ccccc3CC2C)c1` (stereo not given), the inhibition was 0.6% (inactive).

Regarding `Cc1ccc(NC(=S)NCCN2CCOCC2)cc1`, the inhibition is 2.32% (inactive).
